Bioassay records (PubChem)
The list is not random: actives were taken first. Their share in the collection is about 18%.
TDP1 cell CPT: DT40-hTDP1 cell growth loss with CPT. chicken DT40 Tdp1-/-;hTDP1 cells + 20 nM CPT, ATP luminescence, 48 h. Potency, µM (series often up to 46.2 µM), inactives show top-dose activity change, negative = growth inhibition, hits mostly inhibitors. actives 12% (n = 420,000); note: nearly all actives have a fitted effect of over 55% in size
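Cell growth measured by CellTiter-Glo luminescence after a minimum 48 h, 37 C compound exposure with 20 nM CPT in Tdp1-knockout DT40 cells stably expressing hTDP1, seeded 400/well; qHTS titration format.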
VDR inh: vitamin D3 receptor (human) inhibition; VDR-SRC2-3 peptide fluorescence polarization, 2 h; Potency, µM, for the others: max response, negative = inhibition, most hits filed as inhibitors; actives 0.93% (n = 400,000)
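VDR–SRC2-3 interaction, FP format. Cmpds 23 nl via pintool, brief spin, 2 h ambient incubation.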
PLK1 PBD inh: inhibitors of human PLK1 polo-box domain binding; P53350; Plk1 PBD binding of FITC phosphopeptide, fluorescence polarization; Potency, µM, for inactives: max response, negative = inhibition, hits mostly inhibitors; actives 2.8% (n = 360,000); AID 720504; note: series mostly up to about 57 µM; nearly all actives have a fitted effect of over 65% in size
Target sequence (P53350 whole entry, looked up, the tested form may be a part): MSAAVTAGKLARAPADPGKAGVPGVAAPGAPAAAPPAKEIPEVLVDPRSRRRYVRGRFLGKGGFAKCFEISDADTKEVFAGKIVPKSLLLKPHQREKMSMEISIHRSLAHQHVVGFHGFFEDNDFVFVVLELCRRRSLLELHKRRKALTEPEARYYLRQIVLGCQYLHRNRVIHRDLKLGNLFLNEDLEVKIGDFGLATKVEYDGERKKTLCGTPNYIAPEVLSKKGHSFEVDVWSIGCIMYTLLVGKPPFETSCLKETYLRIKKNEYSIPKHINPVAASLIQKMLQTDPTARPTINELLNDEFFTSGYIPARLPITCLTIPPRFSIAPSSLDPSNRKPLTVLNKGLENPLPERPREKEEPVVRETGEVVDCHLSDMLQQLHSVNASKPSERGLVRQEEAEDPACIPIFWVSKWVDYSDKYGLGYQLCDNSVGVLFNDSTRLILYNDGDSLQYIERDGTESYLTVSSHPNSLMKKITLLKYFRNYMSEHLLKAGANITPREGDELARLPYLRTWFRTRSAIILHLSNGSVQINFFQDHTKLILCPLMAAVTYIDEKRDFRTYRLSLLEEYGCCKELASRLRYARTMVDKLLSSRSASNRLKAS
KAT2A inh: inhibitors of human GCN5L2 histone acetyltransferase | actives 0.21% (n = 390,000) | Potency, µM (highest dose often 58.9 µM), for inactives: top-dose activity change, negative = inhibition, usual class: inhibitors | GCN5L2 HAT assay, ThioGlo1 CoA-SH fluorescence
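Enzyme at 20nM final was mixed with library compounds for 15 min at room temperature. Peptide H3(1-25) at 75uM, acetyl-CoA at 70uM and ThioGlo1 at 50uM were then added. Plates were read immediately and after 20 min (Ex340nm/Em540nm).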
DT40 TDP1 no CPT: qHTS for Inhibitors of human tyrosyl-DNA phosphodiesterase 1 (TDP1): qHTS in cells in absence of CPT; DT40 Tdp1-/- hTDP1 cells, no CPT, ATP luminescence, 48 h; Potency, µM (top dose mostly 46.2 µM), for the others: top-dose activity change, negative = growth inhibition, actives largely listed as inhibitors; actives 15% (n = 420,000); AID 686978, 2013; note: nearly all actives have a fitted effect of over 55% in size
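Camptothecin absent (DMSO only). Human TDP1-complemented DT40 knockout cells, 400 cells/well, 37 °C for minimum 48 hr; ATP measured via CellTiter-Glo, 30 min dark incubation, luminescence.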
TDP1 inh: inhibitors of human tyrosyl-DNA phosphodiesterase TDP1. Q9NUW8. recombinant TDP1, AlphaScreen DNA substrate cleavage. Potency, µM (titrated, usually from 130 µM), inactives show top-dose activity change, negative = inhibition, hits mostly inhibitors. actives 0.28% (n = 350,000). AID 485290; note: nearly all actives have a fitted effect of over 40% in size
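AlphaScreen read-out: signal falls as enzyme removes the 3' tyrosine-FITC from a 5'-biotinylated DNA oligo (15 nM, 5 min, RT). Enzyme was E. coli-made recombinant Tdp1 at 1 nM, exposed to compound for 15 min beforehand; beads 10 ug/ml, 10 min.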
* marks the source's active call; other numbers are inactive results; u = inconclusive; x = no result given; [ ] = another dose, or the depositor's remark. Calls come from the whole dose curve; as a rule, active = well fitted curve in the direction sought with a large enough effect; inconclusive = small, poorly fitted or top-dose-only effect, or another doubt; inactive = no such curve, though single readings can be large; an effect the other way counts as inactive or inconclusive. % is set by controls: 0 for no effect and ±100 for the full control effect; potency is the fitted concentration of half-maximal effect.

SMILES | TDP1 cell CPT | VDR inh | PLK1 PBD inh | KAT2A inh | DT40 TDP1 no CPT | TDP1 inh
O=S(=O)(c1ccccc1)N1N=C(c2ccc(O)cc2)CC1c1ccco1 (configuration not stated) | 8.2µM* | -7% | -1% | -10% | 7.3µM* | 6%
O=C1C(c2ccccc2)SC(=Nc2ccccc2)N1S(=O)(=O)c1ccccc1 (configuration not stated) | -7% | 89µM* | 17µM* | -9% | 0% | 2%
COc1ccc(COC(=O)c2cccc(S(=O)(=O)N3CCN(C(C)=O)CC3)c2)cc1 | u | -16% | -3% | -16% | 21µM* | -4%
COc1ccc(CCNC(=O)CC(Cc2ccc(C)cc2)C(=O)O)cc1OC (configuration not stated) | -28% | -30% | 24µM* | 14% | 0% | x
COc1cc(C(O)c2nc(-c3ccccc3)cs2)ccc1F (configuration not stated) | 7.3µM* | x | -5% | x | 6.5µM* | x
Cc1ccc(C(=O)NC(=S)/C=C2\N(C)c3ccccc3C2(C)C)cc1 | 8.2µM* | 6% | u | -7% | 3.7µM* | 8%
COc1ccc(C2C(C(=O)Nc3ccc(C)cc3C)=C(C)Nc3nc(SC)nn32)cc1OC (configuration not stated) | -11% | 13% | x | 4% | -14% | 1%
Cc1cc(C)n2nc(SCC(=O)NC3CCCCC3)nc2n1 | 6% | -17% | u | -1% | -11% | 3%
CNC(=S)NCCCCc1cnc[nH]1 | x | 6% | x | 12% | x | -6%
C[C@@H](NC(=O)c1[nH]cnc1C(=O)Nc1ccon1)c1ccccc1 | 16µM* | -7% | -9% | -6% | u | -4%
Cc1c(C(=O)NC2CCOC2)oc2c(F)cccc12 (configuration not stated) | 2% | 5% | 4% | -4% | -3% | 4%
CC(=O)Nc1cccc(C(=O)Nc2ccc(S(=O)(=O)N3CCCCC3)cc2)c1 | u | 0% | 3% | -3% | 15µM* | 5%
CN(C)c1ccc(N/C=C/C(=O)c2ccccc2)cc1 | 11µM* | 79µM* | 9% | -7% | 11µM* | 11%
Cc1cccc(-c2nnc(C3CCN(S(=O)(=O)c4cccc(Cl)c4)CC3)o2)c1 | 3.7µM* | u | x | -8% | 2.9µM* | 9%
Oc1cc(O)c(/C=C/c2ccnc3ccccc23)c(O)c1 | 11% | x | x | x | -18% | x
CCN1C(=O)c2ccccc2Sc2ccc(C(=O)NCCCN3CCCCC3)cc21 | -27% | 2% | -9% | 2% | 0% | 1%
CC1Cc2ccccc2N1C(=O)COC(=O)c1c2c(nc3ccccc13)CCCCC2 (configuration not stated) | 8.2µM* | 1% | 1% | -13% | 12µM* | 3%
O=C(CNc1cc(S(=O)(=O)N2CCCC2)ccc1OCC(F)(F)F)Nc1ccc(SC(F)F)cc1 | 1.8µM* | -9% | -10% | -11% | 3.7µM* | -5%
O=[N+]([O-])C1C(c2ccccc2)=NOC1c1ccccc1O (configuration not stated) | 2% | -1% | -3% | -6% | 2% | x
CN(/N=C/c1cccnc1)c1cnn(-c2ccc(F)c(Cl)c2)c(=O)c1Cl | -26% | 8% | 0% | -4% | -9% | -2%
CCCSc1nnc(NC(=O)CSc2nc3[nH]c(=O)cc(O)c3s2)s1 | 2% | 20% | -9% | -21% | 23% | u
CCC(=O)Oc1ccc(NC(=O)c2ccc(S(=O)(=O)N3CCCC3)cc2)cc1 | u | x | 3% | x | 21µM* | x
COC(=O)c1ccc(CN2CCc3ccccc32)cc1 | -15% | -20% | -8% | -5% | -28% | x
CC1CCCCC12NC(=O)N(CC(=O)NNC(=O)c1ccc(Br)cc1)C2=O (configuration not stated) | 16% | 0% | -13% | -7% | -11% | 1%
O=C(COc1ccc(Cl)cc1Br)Nc1ccncc1 | u | 9% | 46% | 0% | 10µM* | x
SMILES | TDP1 cell CPT | VDR inh | PLK1 PBD inh | KAT2A inh | DT40 TDP1 no CPT | TDP1 inh
CC(=O)Nc1ccccc1OCc1cnc(Cl)s1 | 4% | 5% | 4% | -5% | 1% | 0%
OCc1cnc(SCc2ccccc2)n1Cc1ccccc1 | u | -5% | -4% | -5% | 16µM* | -4%
COc1ccc(-c2cc(NC=O)c3ncc(-c4cccc(C(=O)NCCN(C)C)c4)n3c2)cc1 | u | x | 0% | x | u | x
CN(C)CCCNC(=O)c1cc(S(=O)(=O)N2CCOCC2)ccc1F | 9% | -6% | -4% | 0% | -4% | -7%
CCN1C(=O)S/C(=C/c2cn(C)c3ccccc23)C1=O | -4% | -12% | 1% | -10% | -20% | 3%
COCc1cccc(-c2csc(C(O)c3cccc(OC)c3)n2)c1 (configuration not stated) | 18µM* | x | 0% | x | u | x
CCOc1ccc(NS(=O)(=O)c2ccc(C(=O)N3CCCCCC3)cc2)cc1 | 15µM* | -7% | -15% | 2% | 18µM* | x
COc1ccc(CCN2C(=O)CS/C2=N\NC(=O)c2ccc(C(C)(C)C)cc2)cc1OC | u | -9% | -6% | -6% | 15µM* | 0%
COc1ccc(-c2[nH]c(-c3ccc4c(c3)OCO4)nc2-c2ccccc2)cc1 | u | 8% | -7% | -7% | u | 9%
Cc1ccc(/C=C2\SC(N3CCN(C(c4ccccc4)c4ccccc4)CC3)=NC2=O)o1 | 15µM* | u | -10% | u | 12µM* | -3%
Cc1cccc(Cn2ncc(Cl)c(Cl)c2=O)c1 | 12µM* | -5% | -11% | 5% | 9.2µM* | 1%
Cc1cc(C)nc(N/N=C/C2=C(N3CCOCC3)C(=C\c3ccc(Cl)cc3)/CC2)n1 | 23µM* | u | u | -6% | 16µM* | 7%
COc1ccc2c(c1)[nH]c1c(=O)n(Cc3ccncc3)cnc12 | -10% | -8% | -15% | 2% | 2% | 6%
O=C(Nc1cnccc1C(F)(F)F)NC1CCCCC1 | 13% | -6% | -8% | 0% | -19% | 8%
COc1ccccc1NC(=O)C1=C(C)Nc2nc(SCc3ccccc3)nn2C1c1cccc(O)c1 (configuration not stated) | u | 1% | x | -17% | 23µM* | 6%
CCOCCCNC(=O)C(c1ccc(Cl)cc1)N(Cc1cccs1)C(=O)CNC(C)=O (configuration not stated) | -9% | 0% | -2% | 3% | -1% | 1%
O=C(NCCc1ccc(Cl)cc1)C(=O)NCC(c1ccco1)S(=O)(=O)c1cccs1 (configuration not stated) | 18µM* | -11% | x | -13% | u | 0%
Cc1sc2nc(CN(C(=O)NC3CCCCC3)C3CCCCC3)[nH]c(=O)c2c1C | 18µM* | -24% | -8% | 0% | 21µM* | -1%
